Patent US20220289795, “EFFICIENT METHOD FOR PREPARING PPR PROTEIN AND USE OF THE SAME” (EditForce, Inc., published 2022)

Biological target: T1, v3.1_PPR14 (Artificial Sequence)
T1 chain: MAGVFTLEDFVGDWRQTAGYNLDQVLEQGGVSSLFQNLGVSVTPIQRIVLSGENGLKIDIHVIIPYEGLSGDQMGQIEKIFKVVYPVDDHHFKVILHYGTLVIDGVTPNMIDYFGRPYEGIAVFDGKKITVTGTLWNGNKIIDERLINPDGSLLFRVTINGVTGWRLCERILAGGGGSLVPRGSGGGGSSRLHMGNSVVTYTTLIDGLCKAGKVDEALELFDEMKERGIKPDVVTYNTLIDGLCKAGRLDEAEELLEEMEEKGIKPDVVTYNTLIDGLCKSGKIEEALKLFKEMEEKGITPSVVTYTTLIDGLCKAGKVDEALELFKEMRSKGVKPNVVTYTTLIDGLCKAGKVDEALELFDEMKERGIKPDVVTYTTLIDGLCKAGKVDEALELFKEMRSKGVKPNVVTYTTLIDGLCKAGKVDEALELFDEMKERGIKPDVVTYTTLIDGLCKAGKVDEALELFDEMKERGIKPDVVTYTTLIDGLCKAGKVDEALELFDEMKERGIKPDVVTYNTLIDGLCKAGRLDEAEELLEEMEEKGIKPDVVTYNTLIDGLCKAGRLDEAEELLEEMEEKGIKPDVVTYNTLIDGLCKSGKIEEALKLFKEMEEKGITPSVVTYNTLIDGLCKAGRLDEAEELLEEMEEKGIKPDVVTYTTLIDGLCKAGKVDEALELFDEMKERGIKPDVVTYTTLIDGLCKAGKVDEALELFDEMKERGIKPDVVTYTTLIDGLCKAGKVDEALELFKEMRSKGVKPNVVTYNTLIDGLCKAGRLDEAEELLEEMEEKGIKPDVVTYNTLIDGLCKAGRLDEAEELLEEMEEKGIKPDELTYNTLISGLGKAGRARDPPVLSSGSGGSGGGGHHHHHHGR
Assay: RPB-ELISA
Conditions: tags: N-terminal luciferase, C-terminal 6xHis; label: 5'-biotin; ssRNA
Procedure: RNA probes consisting of a designed 30-base sequence containing 18 bases of the target sequence and modified by biotinylation at the 5′ end (RNA_1, RNA_2, RNA_3, RNA_4, and RNA_5, SEQ ID NOS: 61 to 65) were synthesized (Grainer). To a streptavidin-coated plate (Thermo fisher), the 5′-end biotinylated RNA probes were added, reaction was allowed at room temperature for 30 minutes, and the plate was washed with a lysis buffer (20 mM Tris-HCl, pH 7.6, 150 mM NaCl, 5 mM MgCl₂, 0.5% NP-40, 1 mM DTT, 0.1% BSA). For background measurement, wells to which RNA was not added, but 100 μL of the lysis buffer, 1 μL of 100 mM DTT, and 1 μL of 40 unit/4 RNase inhibitor (Takara, 2313A) were added were also prepared. Then, 200 μL of a blocking buffer (20 mM Tris-HCl, pH 7.6, 150 mM NaCl, 5 mM MgCl₂, 0.5% NP-40, 1 mM DTT, 1% BSA) was added, and the plate surface was blocked at room temperature for 30 minutes. Then, 100 μL of E. coli lysate containing luciferase-fused PPR protein having a luminescence level of 1.5×10⁸ LU/μL was added to each well, and the binding reaction was allowed at room temperature for 30 minutes. The well was washed 5 times with 200 μL of a washing buffer (20 mM Tris-HCl, pH 7.6, 150 mM NaCl, 5 mM MgCl₂, 0.5% NP-40, 1 mM DTT). […] The background (luminescence signal value obtained with adding the PPR protein and without adding RNA) was subtracted from the luminescences of the samples to which a solution containing each RNA and PPR protein was added, and the obtained values were used as the binding powers between the PPR protein and RNA.
By using the V3.1 motif, PPR proteins for the same 23 kinds of target sequences were similarly prepared (SEQ ID NOS: 411 to 433 for the nucleotide sequences, and SEQ ID NOS: 434 to 456 for the amino acid sequences), and bindings of all the combinations were analyzed by using RPB-ELISA. The experimental method was the same as that used in Example 3.

Sequence	binding signal
GGUUAGAGAUACAGUGUG	22.5 log2 luminescence
GUGGGGGUGGUAGGAAAU	20.1 log2 luminescence
